# Test results from article PMC5540273 (PLoS ONE, 2017).
# What was measured:
# Settings in all cases: concentration: 1 μM, replicates: in singlicate; n = 1
# YANK1 = system: T1, YANK1
# T1 construct: gene STK32A
# YANK2 = system: T2, YANK2
# T2 construct: gene STK32B
# YANK3 = system: T3, YANK3
# T3 construct: gene STK32C
# YES = system: T4, YES
# T4 construct: gene YES1
# YSK1 = system: T5, YSK1
# T5 construct: gene STK25
# YSK4 = system: T6, YSK4
# T6 construct: gene MAP3K19
# ZAK = system: ZAK
# ZAP70 = system: ZAP70
# p38-alpha = system: T7, p38-alpha
# T7 construct: gene MAPK14
# p38-beta = system: T8, p38-beta
# T8 construct: gene MAPK11
# p38-delta = system: p38-delta
# p38-gamma = system: T9, p38-gamma
# T9 construct: gene MAPK12
# 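Further: KINOMEscan kinase panel screen.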
SMILES,%Inh (YANK1) [%],%Inh (YANK2) [%],%Inh (YANK3) [%],%Inh (YES) [%],%Inh (YSK1) [%],%Inh (YSK4) [%],%Inh (ZAK) [%],%Inh (ZAP70) [%],%Inh (p38-alpha) [%],%Inh (p38-beta) [%],%Inh (p38-delta) [%],%Inh (p38-gamma) [%]
CCS(=O)(=O)c1ccc(OC)c(Nc2ncc(-c3ccc(F)cc3)o2)c1.Cl [GW591947],11,2,2,6,3,10,0,0,0,0,43,6
Cc1nn2c(=O)cc(N3CCOCC3)nc2n1Cc1cccc(Cl)c1Cl [GSK2342769],0,0,22,13,0,32,9,0,0,0,17,0
Cl.NS(=O)(=O)c1cccc(Nc2cc(-c3ccc(F)cc3)n[nH]2)c1 [GW824645],0,0,0,0,8,0,0,0,0,0,0,0
O=C(NCCNc1ccnc(Nc2ccc(F)cc2)n1)Nc1ccc2c(c1)OCO2 [GSK1379882],0,1,0,0,17,9,100,0,19,0,37,19
O=C(Nc1n[nH]c2nc(-c3ccccc3)c(Br)cc12)C1CC1 [SB-708998],7,10,11,12,0,95.3,9,5,7,41,0,26
O=c1cc(N2CCOCC2)nc2n(Cc3ccc(F)c(Cl)c3)ccn12 [GSK2297099],1,11,0,11,18,6,5,0,0,0,36,0
C[C@@H]1CC[C@H](C(=O)NC2CCCCC2)CN1c1cc(-c2ccc3c(N)n[nH]c3c2)nc(N)n1 [GSK2291363],6,3,26,21,24,27,9,0,36,0,42,45
CCC(=O)c1c(-c2ccccc2)c2cc(Cl)ccc2c(=O)n1Cc1cc(S(C)(=O)=O)n(CC(N)=O)n1,0,0,0,0,0,0,0,0,0,8,16,7
O=C1NC(=O)C(c2ccccc2)=C1Nc1cccc(O)c1 [SB-390534],0,0,0,0,8,0,8,0,1,3,0,15
CC(C)(C)c1ccc(C(=O)Nc2cn3cc(-c4ccccc4)ccc3n2)cc1,0,0,0,2,0,21,14,0,0,11,34,8
COC(=O)c1c(-c2ccccc2)c2cc(Br)ccc2c(=O)n1Cc1ccc(NC(=O)CCC(=O)O)cc1,0,21,0,0,0,12,36,0,5,5,28,21
COc1cccc(-n2cnc3c(N)ncnc32)c1 [SKF-97416],4,0,1,0,0,45,42,25,0,22,0,52
CCC(=O)c1c(-c2ccccc2)c2cc(Cl)ccc2c(=O)n1Cc1cc(C(=O)NC2CC2)n(C)n1,0,9,20,0,4,0,23,0,16,0,35,9
CCCNC(=O)Nc1ccc(Oc2ncnc3ccn(C)c23)cc1,0,8,13,0,3,33,1,0,2,15,4,3
Nc1n[nH]c2ncc(-c3ccccc3)cc12 [SB-517081],9,0,23,20,8,52,25,0,13,0,24,31
